Among all 48,000 compounds or so, about 13,000 (27%) showed an effect of 50% or more. This is one part of the list.
The compounds below were run on Wolbachia pipientis (assay: Anti-Wolbachia Cell-Based Screen). Details: 5 µM.
Assay type: functional
Parameters: scale not given: in the data most compounds retested in dose-response had high values
With `CCOC(=O)C(C)NC(=O)CCSc1ccc(F)cc1` (stereo unspecified) the “Percent Effect” value was 5.779%. In the case of `OC1CCN(c2nc(-c3ccccc3)no2)CC1`, the “Percent Effect” value is reported as -0.7688%. In the case of `CC(C)C[C@H](N)COc1cccc(F)c1Oc1cccc(Cl)c1`, the “Percent Effect” value is reported as 101.2%. `O=C(O)C(F)(F)F.O=S(=O)(C1CC1)N1CCC2(CN(c3ccccn3)C2)C1` was tested, and the “Percent Effect” value was 2.12%. With `COc1ccc(CNCCc2ccn(-c3ccccc3)n2)cc1O` the “Percent Effect” value was 7.82%. In the case of `COCCO[C@H]1CCN(C(=O)c2cnoc2C)[C@H]1Cc1cnn(C)c1`, the “Percent Effect” value is reported as -37.67%. In the case of `Cc1nc(N2C[C@@H](CN3CCCCC3)[C@@H](CO)C2)c2sccc2n1`, the “Percent Effect” value is reported as 8.907%. `CCCS(=O)(=O)N1CCO[C@H]2[C@@H](Oc3cccnc3)CC[C@@H]21.O=C(O)C(F)(F)F` was tested, and the “Percent Effect” value was 101.6%. `COc1cc(C)cc(C(C(=O)O)N(C)Cc2cnn(C)c2)c1OC` (stereo unspecified) was tested, and the “Percent Effect” value was -13.95%. In the case of `CC(=O)c1c(C)nn(CC(=O)Nc2ccc(Br)cc2)c1C`, the “Percent Effect” value is reported as -0.7117%. In the case of `CSCCC(C)(O)CNC(=O)c1ccsc1` (stereo unspecified), the “Percent Effect” value is reported as -0.07665%. For `Cc1cnn(CC2CN(Cc3nnc(-c4ccccc4)o3)CCO2)c1` (stereo unspecified), the “Percent Effect” value was 113.1%. For `CC(=O)c1cc(CC(=O)N2CCCC2c2nc(C(C)C)no2)cs1` (stereo unspecified), the “Percent Effect” value was -13.65%. For `CN(C)CC(=O)N1Cc2nnn(C)c2C(COCC2CC2)C1` (stereo unspecified), the “Percent Effect” value was -6.376%. In the case of `O=C1CCC(=O)N1c1nn(Cc2cccc(F)c2)cc1Cl`, the “Percent Effect” value is reported as 81.78%. With `CCc1ccc(CN2CCCC(c3nn(C)c(=O)n3CC)C2)nc1` (stereo unspecified) the “Percent Effect” value was 20.88%. In the case of `Cc1cc(=O)[nH]c(SC(C)C(=O)N2CCC(c3ncc[nH]3)CC2)n1` (stereo unspecified), the “Percent Effect” value is reported as -1.396%. In the case of `CNC(=O)c1ccc(NC2CCN(CC(F)(F)F)C2=O)cc1Cl` (stereo unspecified), the “Percent Effect” value is reported as 5.324%. With `COc1cccc(NC(=O)Cc2c(C)nc3c(c2C)c(=O)[nH]n3C)c1` the “Percent Effect” value was 0.5633%. For `COc1ccc(CNC(=O)Nc2ccc(=O)n(C)c2)cc1`, the “Percent Effect” value was -2.437%. With `Cc1cc(C)nc(N2CCC(c3nnc(CN(C)C)n3C3CC3)CC2)n1` the “Percent Effect” value was -32.06%. `CC(NC(=O)N(C)C1CC1)c1ccc(Oc2cccnc2)c(F)c1` (stereo unspecified) was tested, and the “Percent Effect” value was 100.6%. With `O=S(=O)(NCc1cc2n(n1)CCNC2)c1ccc(OC(F)(F)F)cc1` the “Percent Effect” value was 12.96%. With `Cc1noc(C)c1CN1CCCC1C(=O)OCc1ccccc1` (stereo unspecified) the “Percent Effect” value was 4.096%. In the case of `Cc1cc(NC(C)C(=O)NCc2ccccc2)nc(-c2ccncc2)n1` (stereo unspecified), the “Percent Effect” value is reported as 6.15%. For `CN1CCC(CNC(=O)c2ccc(O)nc2)c2ccccc21` (stereo unspecified), the “Percent Effect” value was -12.01%. `COCCCN(Cc1cnc(N2CCCC2)nc1)C1CCN(C)CC1` was tested, and the “Percent Effect” value was 104.1%. With `Cc1ccc(O)c(C(=O)N2CCCC2CC(=O)c2cnn(C)c2)c1` (stereo unspecified) the “Percent Effect” value was -14.12%. `CNC(=O)NC(=O)CSc1ccc2c(c1)CCC2` was tested, and the “Percent Effect” value was -2.658%. In the case of `Cc1cnc(-c2nc(O)c3c(n2)CN(C(=O)C2CC2)CC3)cn1`, the “Percent Effect” value is reported as 165.3%. With `CC(C)N1CCn2c(COCC3CCOCC3)cnc2C1C.O=C(O)C(F)(F)F` (stereo unspecified) the “Percent Effect” value was 6.159%. With `COc1cc(OC)cc(C2(O)CCN(Cc3ncc(C)o3)CC2)c1` the “Percent Effect” value was 10.39%. For `Cc1nc(CN2CCN(C(=O)CCc3cccc(Cl)c3)CC2)no1`, the “Percent Effect” value was 2.234%. `CC1CN(Cc2ccccc2)CCCN1CCNS(C)(=O)=O` (stereo unspecified) was tested, and the “Percent Effect” value was 2.156%. `Nc1nc2c(c(N3CCOCC3)n1)CCN(C(=O)c1ccc[nH]1)CC2` was tested, and the “Percent Effect” value was 39.51%. For `CCC(=O)N1CCC(c2cncc(Oc3cccnc3)n2)CC1`, the “Percent Effect” value was 118.9%. In the case of `CCCN(CC(F)(F)F)C(=O)c1cc(F)cc2[nH]cnc12`, the “Percent Effect” value is reported as -1.946%. For `O=C(O)C(F)(F)F.O=c1ccc2c(n1CC1CCOCC1)CCN(Cc1ccoc1)CC2`, the “Percent Effect” value was 125.5%. For `CN(Cc1ccccc1)c1ncccc1CNC1CCC1`, the “Percent Effect” value was -23.22%. For `O=C(c1coc(COc2ccccc2F)n1)N1CCCO1`, the “Percent Effect” value was 104.9%. With `Cc1ccccc1N1CCN(C(=O)Cc2ccc3c(c2)OCO3)CC1=O` the “Percent Effect” value was -22.32%. `O=C(O)COc1ccc(Cl)cc1CN1CCC2(CCNCC2)CC1` was tested, and the “Percent Effect” value was -7.41%. In the case of `CCCc1nnc2sc(C3CCS(=O)(=O)CC3)nn12`, the “Percent Effect” value is reported as 102.2%. `Cc1nc(C)n(CC(C)C(=O)N2CCC(NS(C)(=O)=O)CC2)n1` (stereo unspecified) was tested, and the “Percent Effect” value was -0.2261%. `COc1cccc(NC(=O)NC(C)(C)c2noc(C)n2)c1` was tested, and the “Percent Effect” value was -4.672%. `CCS(=O)(=O)N1CC[C@H]2O[C@H](c3nnc(C)o3)CC[C@H]21` was tested, and the “Percent Effect” value was -2.674%. `CCSCCC(=O)Nc1ncn(CC(=O)NCc2ccccc2)n1` was tested, and the “Percent Effect” value was 1.311%. For `CCOCc1ccccc1NC(=O)NCC(C)(O)c1ccsc1` (stereo unspecified), the “Percent Effect” value was -1.013%. In the case of `COc1ccc(CN2CCn3cncc3C2)cc1Cn1cncn1`, the “Percent Effect” value is reported as 18.87%. `Cc1ccccc1CS(=O)(=O)CC(=O)N(C)Cc1ccccc1F` was tested, and the “Percent Effect” value was -29.58%. With `CC(C)N1CCCC(C(=O)NCCCc2cnn(C)c2)C1` (stereo unspecified) the “Percent Effect” value was -2.763%. `O=C(NCCn1ccnc1)c1ccn(-c2cccc(F)c2)n1` was tested, and the “Percent Effect” value was 3.245%. `CNC(=O)CS(=O)(=O)Cc1coc(-c2ccc(F)cc2)n1` was tested, and the “Percent Effect” value was -9.885%. For `CCS(=O)(=O)Nc1cnn(Cc2cccc(F)c2)c1`, the “Percent Effect” value was 105.7%. For `COc1cc(C2(C(=O)NC3CCN(C4CC4)CC3)CC2)ccc1C`, the “Percent Effect” value was -9.965%. For `O=C(C1CCN(Cc2nc(-c3ccco3)no2)CC1)N1CCCC1`, the “Percent Effect” value was 109.9%. For `Nc1cc2c(nn1)CCN(C(=O)c1ccc(Oc3cccnc3)cc1)C2`, the “Percent Effect” value was 5.491%. With `CC(c1cccc(O)c1)N(C)S(N)(=O)=O` (stereo unspecified) the “Percent Effect” value was 16.66%. For `Cc1nn(C)c(C)c1C1CCCN1Cc1nc(-c2ccccn2)no1` (stereo unspecified), the “Percent Effect” value was 93.92%. With `Cc1ccc(CCN2CCCC23Cc2ccccc2CNC3=O)cc1` (stereo unspecified) the “Percent Effect” value was 109.3%. `COCCC1(C(=O)O)CCCN(CCc2ccccc2)C1` (stereo unspecified) was tested, and the “Percent Effect” value was -4.304%. In the case of `Cc1cc(CN2CCN(C(=O)Nc3cccnc3)CC2)on1`, the “Percent Effect” value is reported as -15.13%. `CCC1CN(CC(=O)NCC(C)C)CCO1` (stereo unspecified) was tested, and the “Percent Effect” value was 14.46%. In the case of `CCn1cnnc1CN(C)Cc1c[nH]nc1-c1ccc(F)cc1`, the “Percent Effect” value is reported as 6.499%. For `CCC(O)CN(CC(=O)Nc1cc(C)no1)c1ccccc1` (stereo unspecified), the “Percent Effect” value was 5.147%. In the case of `CCN(CC)S(=O)(=O)c1ccc(C(F)(F)F)cc1C#N`, the “Percent Effect” value is reported as -8.635%. For `NC(=O)CN1CCC(c2cccc(Oc3ccccc3)n2)CC1`, the “Percent Effect” value was 173%. `COCCC1(CNC(=O)NCC2CCCN(C)C2)CCCC1` (stereo unspecified) was tested, and the “Percent Effect” value was 2.707%. `COC(=O)c1ccc(C(=O)NS(=O)(=O)c2cncc(Br)c2)cc1` was tested, and the “Percent Effect” value was -17.99%. With `OC1CCN(C2CCN(Cc3cccc(Cn4cccn4)c3)CC2)CC1` the “Percent Effect” value was 19.22%. `N#Cc1ccc(NCCCN2C(=O)COc3ccccc32)nc1` was tested, and the “Percent Effect” value was -5.647%. For `Cc1cccc(OC2CCN(c3nccnc3C#N)CC2)n1`, the “Percent Effect” value was 4.563%. In the case of `Cc1cc(=O)[nH]c(SCC(=O)N(C)CC2Cc3ccccc3CN2C)n1` (stereo unspecified), the “Percent Effect” value is reported as -1.755%. `Cc1cc(CN2CCN(C(=O)C(C)C)[C@@H]3CS(=O)(=O)C[C@@H]32)ccc1F` was tested, and the “Percent Effect” value was -3.716%. In the case of `COc1ccc(C(CC(=O)O)NC(=O)c2cc(C)on2)cc1` (stereo unspecified), the “Percent Effect” value is reported as 2.487%. With `O=C(NCc1nnc2n1CCCCC2)N1CCc2sccc2C1` the “Percent Effect” value was 8.039%. `Fc1ccc(CN2CCC(c3nccnc3-n3ccnc3)CC2)cc1` was tested, and the “Percent Effect” value was -7.393%. `CN(CCCOc1ccccc1)Cc1nc2c(cnn2C)c(=O)[nH]1` was tested, and the “Percent Effect” value was 105%. `CCn1ncnc1CN1CCC(CNC(=O)c2ccccc2C#N)C1` (stereo unspecified) was tested, and the “Percent Effect” value was 115.7%. In the case of `c1cn(Cc2nnc(C3CCN(c4nccs4)CC3)n2C2CC2)cn1`, the “Percent Effect” value is reported as 0.8881%. With `CS(=O)(=O)CCN1CCC2(CCCN(C3CCOCC3)C2=O)C1` (stereo unspecified) the “Percent Effect” value was -2.931%. `CC1CN(C(=O)NCc2ccn(C)c2)CCN1CC(F)(F)F` (stereo unspecified) was tested, and the “Percent Effect” value was -7.034%. `CCOC(=O)c1n[nH]cc1CN1CCOC(Cc2ccc(OC)cc2)C1` (stereo unspecified) was tested, and the “Percent Effect” value was -36.24%. `Cc1nc(NC(=O)NCc2cccnc2NCCN(C)C)sc1C` was tested, and the “Percent Effect” value was -3.378%. In the case of `CN(C)C(=O)COCC1CN(Cc2cccs2)Cc2ncn(C)c21.O=C(O)C(F)(F)F.O=C(O)C(F)(F)F` (stereo unspecified), the “Percent Effect” value is reported as 100.2%. In the case of `OC(COCc1cccs1)CSc1nnc2ccccn12` (stereo unspecified), the “Percent Effect” value is reported as 9.754%. In the case of `CCOC(=O)C1CCN(Cc2c(O)ccc3oc4c(c23)CCCC4)CC1`, the “Percent Effect” value is reported as 10.57%. For `C[C@]1(O)CN(Cc2cscn2)CC[C@@H]1Oc1cccc(F)c1`, the “Percent Effect” value was 131.8%. `CN1C(=O)CC(c2ccccc2)C12CCN(c1ncc(F)cn1)CC2` (stereo unspecified) was tested, and the “Percent Effect” value was 11.07%. With `COc1ccc(-c2cnc(N)nc2C2CCCNC2)cc1.Cl` (stereo unspecified) the “Percent Effect” value was 80.9%. In the case of `Cc1nc(NCCN2CCCC2=O)cc(C2CN(C)CCO2)n1` (stereo unspecified), the “Percent Effect” value is reported as 121.4%. `O=C(O)C(F)(F)F.O=C(O)C(F)(F)F.O=C(c1ccsc1)N1CCC2(CC1)COCCN(Cc1ccncc1)C2` was tested, and the “Percent Effect” value was 15.81%. With `O=C(NC1CCN(c2cc(-n3ccnc3)ncn2)CC1)c1ccncc1` the “Percent Effect” value was 4.759%. For `CCCOCCN1CCC2(CC1)CC(=O)N(Cc1cc(F)cc(F)c1)C2`, the “Percent Effect” value was 102.6%. `CN(C)CC1CN(CC(=O)N2CCc3ccccc32)CCO1` (stereo unspecified) was tested, and the “Percent Effect” value was -2.513%. For `CN(CCc1ccccc1)C(=O)c1cc(CN2CCC(O)CC2)on1`, the “Percent Effect” value was -17.23%. `Cc1ccc(-c2cc(C(=O)NCCCc3csc(N)n3)[nH]n2)s1` was tested, and the “Percent Effect” value was -6.732%. `Cc1ccc(CN2CCc3c(C(=O)N(C)C)nn(C)c3C2)s1.O=C(O)C(F)(F)F` was tested, and the “Percent Effect” value was -3.635%. In the case of `Cc1nc(NCc2ccc(F)cc2)cc(C2CCCN2)n1.Cl` (stereo unspecified), the “Percent Effect” value is reported as 123.2%. `O=C(NC[C@H]1CCCC[C@H]1O)c1cccc2[nH]c(-c3cccs3)nc12` was tested, and the “Percent Effect” value was 118.3%. With `CN(C(=O)c1ccccc1Cl)C1CCN(c2ccccn2)CC1` the “Percent Effect” value was 11.04%.

Source: ChEMBL document CHEMBL3988442, “University of Dundee, Small-Polar-MMV Screening Library” (2021)
